The values below come from PubChem BioAssay (Tox21).

Records with an inconclusive call do not appear. Entries that show only a call come without a potency. Values without a mark were called inactive. Activity calls are given as the source filed them. Calls come from the whole dose curve.
Potency is the fitted concentration of half-maximal effect.

Muscarinic acetylcholine receptor M1 (Homo sapiens), sequence (P11229 whole entry, looked up): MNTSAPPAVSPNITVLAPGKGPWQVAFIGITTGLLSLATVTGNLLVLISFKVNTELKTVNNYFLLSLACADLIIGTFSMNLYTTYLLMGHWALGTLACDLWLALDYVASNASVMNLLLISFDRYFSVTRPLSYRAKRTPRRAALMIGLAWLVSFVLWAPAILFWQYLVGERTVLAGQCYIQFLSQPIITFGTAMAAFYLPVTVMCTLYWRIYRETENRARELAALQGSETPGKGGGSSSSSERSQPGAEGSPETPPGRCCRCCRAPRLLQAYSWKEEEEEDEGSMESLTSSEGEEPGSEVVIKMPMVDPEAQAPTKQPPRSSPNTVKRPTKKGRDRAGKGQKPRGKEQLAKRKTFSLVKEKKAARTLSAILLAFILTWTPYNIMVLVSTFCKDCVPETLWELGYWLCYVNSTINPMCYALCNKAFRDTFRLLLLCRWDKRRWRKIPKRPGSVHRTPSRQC

The assay has as its target Muscarinic acetylcholine receptor M1 (Homo sapiens) (UniProt P11229). Nature of the assay: Cholinergic receptor muscarinic 1 (CHRM1) small molecule antagonists, cell-based qHTS assay (AID 1963588). Note: nearly all actives have a fitted effect of over 40% in size. As to conditions: CHRM1-CHO antagonist mode, calcium flux fluorescence; series mostly up to 61.5 µM. The source says: National Center for Advancing Translational Sciences [NCATS]
Division of Preclinical Innovation [DPI]
U.S. Environmental Protection Agency [EPA]
National Institutes of Environmental Health Sciences [NIEHS]
National Toxicology Program [NTP]
U.S. Food and Drug Administration [FDA]
The CHRM1 is a muscarinic receptor. This receptor plays a crucial role in learning and memory processes and has long been identified as a promising therapeutic target for the improvement of cognitive decline in Alzheimer's disease (AD). The CHRM1-CHO cell line stably expressing human muscarinic acetylcholine receptor M1 (CHRM1) can be used for screening agonists and antagonists of interactions between CHRM1 and its ligands. The CHRM1-CHO Calcium Flux Assay is a homogeneous fluorescence-based assay for detecting the intracellular calcium level using FDSS kinetic plate reader system.
Tox21 Assay Protocol Summary:
CHRM1-CHO cells were dispensed at 1000 cells/3uL/well in 1536-well black-clear bottom plates using a Multidrop Dispenser. After the assay plates were incubated at a 37 C/5% CO2 incubator for 18 h, 3 uL of Dye Loading Buffer was transferred to the assay plate by a Flying Reagent Dispenser. The assay plates were incubated at 37 C for 1h. For antagonist mode, 23 nL of compounds dissolved in DMSO, positive controls or DMSO only was transferred to the assay plate by a pin tool. After 5 min incubation at room temperature, 1.5 uL of acetylcholine at 50nM was added to each well. The fluorescence intensity in the plates was measured using FDSS 7000EX kinetic plate reader for 3 min at 1 sec intervals. Each test compound was measured at 15 concentrations in three independent runs.
Consider `CN(CC1(C)CCCO1)S(=O)(=O)c1ccc(Cl)c(S(N)(=O)=O)c1` (stereo not given), for which the Potency entry was “inactive”. Consider `O=C(NCN1CCOCC1)c1cnccn1`, for which the Potency entry was “inactive”. Regarding `O=C(c1ccc(O)cc1O)c1ccc(O)cc1O`, the Potency result was “inactive”. On the same count and under the same terms, then `Nc1ccccc1S(=O)(=O)O`, with “inactive”.

Take `c1ccc2ncccc2c1`: the Potency entry was “inactive”. For the compound `CCN(CC)c1ccc(C(=O)c2ccccc2C(=O)O)c(O)c1`, the Potency result is “inactive”. Same read-out and setting: to `CCc1cnc(C(=O)O)c(C(=O)O)c1` belongs “inactive”; to `C[Si]1(C)O[Si](C)(C)O[Si](C)(C)O[Si](C)(C)O[Si](C)(C)O1`, “inactive”.

For `COCCOCCOCCOCCOCCO`, the Potency entry is “inactive”.

As to `O=C(O)c1cc(-c2ccccc2)nc2ccccc12`, the Potency entry was “inactive”.

Turning to `NCC1CCCC(CN)C1` (stereo not given), the Potency is 18.8 µM (active). For the compound `CC(C)NC(=O)c1ccccc1N`, the Potency entry is “inactive”. Take `CCCCCCCCCCCCC(=O)O`: the Potency entry was “inactive”.

In the case of `C=CC(=O)OCCOC(=O)C=C`, the Potency entry is “inactive”. On to `NS(=O)(=O)c1ccccc1OC(F)(F)F`, for which the Potency entry is “inactive”.

As to `CCCCCCCC(=O)OCCCCCC`, the Potency entry was “inactive”. Regarding `CCCCCCCCCCCCCCCCCCOCC(O)CO` (stereo not given), the Potency result is “inactive”. As to `COC(=O)c1ccccc1C(=O)O`, the Potency result is “inactive”.

With `CSCCC=O`, the Potency entry was “inactive”. Same read-out and setting: then `CC(=O)c1cccc([N+](=O)[O-])c1`, with “inactive”; and `OC1OC[C@@H](O)[C@H](O)[C@H]1O` (stereo not given in full), with “inactive”. The same measure, in the same setting: then `CO[C@@]1(NC(=O)C(C(=O)O)c2ccc(O)cc2)C(=O)N2C(C(=O)O)=C(CSc3nnnn3C)CO[C@@H]21` (stereo not given in full), with “inactive”.

In the case of `CO/N=C(/C(=O)N[C@@H]1C(=O)N2C(C(=O)O)=C(COC(N)=O)CS[C@H]12)c1ccco1`, the Potency result is “inactive”. In the case of `NC(=O)c1cccc([N+](=O)[O-])c1`, the Potency entry was “inactive”. `Cc1ccccc1OCC(O)CO` (stereo not given): the Potency result is “inactive”. Regarding `Cc1ccc(S(=O)(=O)NC(=O)NC2CCCCCCC2)cc1`, the Potency result was “inactive”. Consider `CC1=C(C=O)C(C)(C)CC=C1`, for which the Potency entry was “inactive”. Still for that read-out and setting: to `CC(=O)OCCN(CCOC(C)=O)c1ccc(N=Nc2ccc([N+](=O)[O-])cc2C#N)cc1` belongs “inactive”; to `CC(C)(C)CC(C)(C)c1ccc(O)c(-n2nc3ccccc3n2)c1`, “inactive”.

Consider `N#CCc1cccc(C(F)(F)F)c1`, for which the Potency result was “inactive”. Regarding `CC(C)CC(C)O` (stereo not given), the Potency entry is “inactive”.

On to `CC(=O)N(c1onc(C)c1C)S(=O)(=O)c1ccc(N)cc1`, for which the Potency entry is “inactive”. Take `CC(C)c1ccc2c(C(C)C)cc(C(C)C)c(S(=O)(=O)O)c2c1`: the Potency result was “inactive”. As to `CC(C)c1ccc(S(=O)(=O)O)cc1`, the Potency entry was “inactive”. Regarding `CC(=O)OC[C@H]1O[C@@H](OC(C)=O)[C@H](OC(C)=O)[C@@H]1OC(C)=O`, the Potency entry is “inactive”. On to `CCC(C)S` (stereo not given), for which the activity, negative = inhibition was 18.7% [at 2.17 µM]. As for `C[C@@H]1NC(=O)[C@@H](N)CNC(=O)[C@H](C2CCNC(N)=N2)NC(=O)/C(=C/NC(N)=O)NC(=O)[C@H](CNC(=O)C[C@@H](N)CCCN)NC1=O` (stereo not given in full), the activity, negative = inhibition was -3.02% [at 0.232 µM]. With `OC1(c2ccc(Cl)cc2)CCNCC1`, the Potency result is “inactive”. Take `O=C(O)c1cc2ccccc2cc1O`: the Potency result was “inactive”. Take `CC(C)CC(C)(N)C#N` (stereo not given): the Potency result was “inactive”.
